IP6K1 inhibitor: blocks human inositol hexakisphosphate kinase 1 | Q92551 | IP6K1 kinase, ADP-Glo luminescence, 2 h; hits give low values | activity change, % (series mostly up to about 58 µM) | 0.81% of 140,000 active | AID 1645851; in the data active = activity change below about -25%; also: % is scaled to controls: 0 for no effect and ±100 for the full control effect
Target sequence (Q92551 whole entry, looked up): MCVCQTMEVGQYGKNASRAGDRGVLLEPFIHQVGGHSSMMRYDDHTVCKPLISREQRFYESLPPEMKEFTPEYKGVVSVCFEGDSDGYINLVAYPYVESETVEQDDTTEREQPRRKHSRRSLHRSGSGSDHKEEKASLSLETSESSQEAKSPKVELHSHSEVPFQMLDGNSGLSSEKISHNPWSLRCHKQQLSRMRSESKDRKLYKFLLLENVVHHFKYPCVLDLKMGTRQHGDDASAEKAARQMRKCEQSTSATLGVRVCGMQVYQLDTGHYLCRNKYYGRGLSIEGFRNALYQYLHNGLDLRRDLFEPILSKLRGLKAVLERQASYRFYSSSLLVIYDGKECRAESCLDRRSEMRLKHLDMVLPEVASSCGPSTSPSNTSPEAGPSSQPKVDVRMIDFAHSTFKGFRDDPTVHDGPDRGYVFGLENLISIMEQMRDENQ
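ADP-Glo luminescence measures ADP made by human IP6K1 during a 2 h RT reaction with ATP/IP6 (mix at 1.3 mM/130 uM); top library doses 57.5 and 19.1 uM final.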
KDM5B inh: inhibitors of human KDM5B histone demethylase | Q9UGL1 | KDM5B demethylase, FDH-coupled NADH fluorescence (FDH is formaldehyde dehydrogenase) | Potency, µM (series often up to 57.7 µM), most hits filed as inhibitors | 2.6% of 220,000 active; also: potency is read from the fitted curve at half-maximal effect; 0% is about no effect; nearly all actives have a fitted effect of over 70% in size
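Compound dilutions met 200 nM (final) KDM5BΔAP for 10 min at room temperature before substrate addition. The substrate mix held 12.5 µM H3K4me3 with cofactors 25 µM α-ketoglutarate and 50 µM Fe²⁺. NADH signal gain over 30 min defined activity.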
SNCA expr inh: SNCA gene expression inhibition; HEK-293 SNCA-luciferase knock-in, luminescence, 24 h; Potency, µM (series often up to 57.2 µM), for the others: top-dose activity change, negative = inhibition, usual class: inhibitors; 0.17% of 140,000 active; AID 1671194;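 also: potency is read from the fitted curve at half-maximal effect; plate controls were DMSO cells for no effect and cell-free wells for full effect; nearly all actives have a fitted effect of over 45% in size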
HEK293 viab: counter-screen for SNCA expression inhibitors: cell viability; 0.12% of 150,000 active; AID 1671193; HEK-293-SNCA-luc viability, GF-AFC fluorescence, 24 h; Potency, µM (doses to about 57.1 µM), without a hit: at the top dose activity change, negative = cytotoxicity, most hits filed as cytotoxic;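 also: potency is read from the fitted curve at half-maximal effect; 0% = DMSO-treated cells and -100% = medium-only wells without cells; nearly all actives have a fitted effect of over 30% in size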
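HEK-293-SNCA-luc cells (1500/well) plated 24 h, then exposed 24 h to a dilution series; GF-AFC added 30 min at 37C, fluorescence 405/540 nm; normalised to medium-only and DMSO wells, Hill fit.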
Starred values were filed as active, the others as inactive; i = inactive; u = inconclusive; x = no result given; [ ] = remark or other dose. Compounds with a hit are over-represented: about 3% of the library has one in this group of screens. Unless noted, calls follow the shape of the dose curve; as a rule, active = well fitted curve in the direction sought with a large enough effect; inconclusive = small, poorly fitted or top-dose-only effect, or another doubt; inactive = no such curve, though single readings can be large; an effect the other way counts as inactive or inconclusive.

SMILES	IP6K1 inhibitor	KDM5B inh	SNCA expr inh	HEK293 viab
N#Cc1ccc(OC(=O)c2cc(-c3ccc(Cl)cc3)on2)cc1	2	i	-5%	5%
c1ccc(CC2CCN(Cc3nnc4cc(-c5nc(-c6ccccc6)no5)ccn34)CC2)cc1	40	i	74%	1%
COC1CCN(c2ccc(-c3nc(COc4ccccc4)no3)cn2)CC1	10	28µM*	138%	-7%
Cc1nc(CC2CCN(C(=O)c3cc4c(s3)CCC(C)C4)CC2)no1 (stereo not drawn)	2	i	69%	4%
CCc1nc2c(=O)n(CC(=O)NCc3cccc(Cl)c3)nc(C)c2s1	9	i	-4%	-1%
CC(=O)N1CCC2(CC1)CN(Cc1ccncc1)Cc1ccccc1O2	7	56µM*	u	-1%
Cc1c(C(=O)N2CCc3ccccc3C2)nnn1-c1ccc(Br)cc1	x	i	x	x
O=C(C1CCCN(c2nc3ncccc3o2)C1)N1CCOCC1 (stereo not drawn)	5	40µM*	-2%[87.6 µM]	-12%[87.6 µM]
COc1nccnc1NC1CCN(C(=O)c2cccc(C)c2)CC1	18	32µM*	-9%	1%
Cc1ccc(-c2cccc(CN3CCCC(NC(=O)Nc4ccc(Cl)cc4)C3)c2)cc1Cl (stereo not drawn)	-7	x	x	x
COc1cc2nc(-c3cc4c(c(OC)c3)OCCNC4)cc(C)c2cc1OC	3	32µM*	-21%	5%
COCC1CCN(C(=O)[C@@H]2CN(c3cnccn3)C[C@H]2COC)CC1	5	25µM*	5%	-15%
O=C(O)c1ccc2c(c1)n(Cc1cccc(F)c1)c(=O)c1ccnn12	9	28µM*	-26%	16%
COc1cccc(CN2C(=O)CCCCC2C(=O)N2CCN(c3ccccn3)CC2)c1 (stereo not drawn)	-10	x	-13%	-20%
COC(=O)CSc1sc(=O)sc1SC	x	i	x	x
COc1ccc2c(c1)CCc1c-2n[nH]c1C(=O)N1CCc2c(nc3cc(-c4ccccc4)[nH]n3c2=O)C1	-2	16µM*	7%	6%
CCOc1nccnc1NC1CCN(C(=O)c2ccnn2CC)CC1	-2	28µM*	-2%	-2%
O=C(O)CCCC(=O)c1ccc2c(c1)OCCOCCOCCOCCO2	x	i	x	x
COc1ccc(C(=O)Nc2ccc(-c3noc([C@@H]4CCCN4Cc4ccc(F)c(F)c4)n3)cn2)cc1	-10	28µM*	-4%	-19%
CC(=O)N1CCCC2(C1)Nc1cccnc1NC2=NCc1ccccc1 (stereo not drawn)	1	u	4%	-4%
O=c1cc(-c2cccnc2)oc2c(-c3ccc(O)c(F)c3)nccc12	-14	i	31%[87.6 µM]	0%[87.6 µM]
Cc1cccc2ncc(C(=O)N3CCC4(CCNC(=O)CC4)CC3)c(=O)n12	14	22µM*	u	7%
CCOC(=O)c1c(C)n(-c2ccccc2)c2ccc(OC(=O)c3ccccc3NC(=O)C(C)(C)C)cc12	-17	u	13µM*	u
COc1cccc(CC(=O)NCc2nnc3ccc(-c4ccccc4)nn23)c1	15	i	-14%	-13%
COc1cc2c(=O)c(S(=O)(=O)c3ccc(F)cc3)cn(Cc3ccc(Cl)cc3)c2cc1OC	-14	i	25%	-9%
SMILES	IP6K1 inhibitor	KDM5B inh	SNCA expr inh	HEK293 viab
COc1cccc(NC(=O)C(=O)NCCc2sc(-c3ccc(Cl)cc3)nc2C)c1	x	i	x	x
CCc1n[nH]c(CC2CCN(C(=O)Nc3ccc4c(c3)OCCO4)CC2)n1	16	22µM*	-28%	2%
CN1CCN(c2ccc3ncn(-c4cccnc4)c(=O)c3n2)CC1	23	35µM*	33%[87.6 µM]	-9%[87.6 µM]
COc1ccc2c(c1)CCN=C2C[C@H]1CN(C(=O)CC(C)(C)C)CC[C@H]1CC(=O)O	17	28µM*	22%[87.6 µM]	11%[87.6 µM]
Fc1ccccc1CNc1cc(Cl)nc2ccnn12	9	i	-13%[87.6 µM]	12%[87.6 µM]
COc1ccc(C(=O)N2CCC3(CC2)N=C(c2ccc(Cl)cc2)NO3)cc1	-1	32µM*	27%	2%
Cc1ccccc1-c1nc(S(=O)(=O)c2ccc3c(c2)OCCO3)c(N2CCN(C)CC2)o1	x	i	x	x
COc1ccc(-c2ccc3nnc(CNC(=O)c4cc(Cl)ccc4OC)n3n2)cc1	-9	i	15%	6%
O=c1[nH]c(=O)n(CCc2ccccc2)c2nccc(-c3ccc(F)cc3)c12	x	i	x	x
C[C@H](C(=O)N1CCOCC1)C1CC[C@@]2(C)Cc3sc(CS(=O)(=O)C(C)(C)C)nc3[C@@H](C)[C@@H]2[C@H]1O (stereo partly drawn)	0	i	55%	4%
CCOCCn1cc(C2CCN(S(=O)(=O)c3cccc(Cl)c3C)CC2)c2ccccc21	4	28µM*	-1%	7%
O=C(NCC1CCCO1)c1noc(-c2ccc[nH]c2=O)n1 (stereo not drawn)	2	28µM*	-18%	5%
Cn1c2c(c3ccccc31)CN(C(=O)Nc1ccccc1)CC2	-5	22µM*	17%	9%
c1cn(-c2ccc3cn[nH]c3c2)c(-c2cc3n(n2)CCCNC3)n1	-6	i	-17%	1%
O=c1cc(-c2cccnc2)nc(-c2ccc(CN3CC[C@@H](O)C3)cc2)[nH]1	9	i	-24%	-9%
COc1ccccc1Nc1ccnc(N2CCN(C(=O)Cc3cccc(Cl)c3)CC2)n1	-9	x	u	u
CCN1CCN(CCOc2ccc3c(=O)c(-c4ccc(Br)cc4)c(C)oc3c2)CC1	x	i	x	x
CCOC(=O)[C@@H]1CN(C(=O)c2ccc3c(c2)OCCCO3)[C@H]2c3cccc(F)c3O[C@@H]12	4	x	x	x
COc1ncccc1-c1cccc(COc2ccc3c(cnn3CC[S+](C)(=O)[O-])c2)c1	-6	32µM*	27%[87.6 µM]	-18%[87.6 µM]
O=C1c2cnc(-c3cc4ccccc4o3)nc2OCCN1c1ccccc1	-17	22µM*	u	-6%[87.6 µM]
Cc1ccc(NC(=O)Cn2c(=O)c3c(ncn3Cc3ccccc3)n(Cc3ccccc3)c2=O)cc1F	x	i	x	x
COCCCNc1ccc2nnc(-c3ccc(C)cn3)n2n1	-10	40µM*	23%[87.6 µM]	-9%[87.6 µM]
CC(C)n1nc(OC(C)(C)C(=O)NC2CCC(O)CC2)c2cc(CN3CCOCC3)ccc21 (stereo not drawn)	8	25µM*	63%	-1%
COCC(=O)N1CCN2C(=O)c3cc(-c4ccc(OC)cc4)ccc3NC(=O)[C@H]2C1	5	32µM*	7%[87.6 µM]	-1%[87.6 µM]
COCCNc1ncc(-c2ccc([S+](C)(=O)[O-])cc2)c2c1OCC2	2	32µM*	3%[87.6 µM]	5%[87.6 µM]
SMILES	IP6K1 inhibitor	KDM5B inh	SNCA expr inh	HEK293 viab
Cc1nn(CC(=O)O)c(=O)c2nc(-c3ccccc3)sc12	-13	32µM*	3%	4%
Cc1cc(C)c(NC(=O)CSc2ncnc3ccccc23)c(Cl)c1	x	i	x	x
CCc1nc2ccc(C(=O)NC(C)c3ccccc3)cc2nc1CC (stereo not drawn)	x	i	x	x
Cc1nc2ncccn2c1C(=O)N[C@H]1[C@H]2CCO[C@H]2[C@@H]1N(C)C	-1	32µM*	7%	3%
COc1cc(-c2onc(C)c2C(=O)NCCCOC(C)C)cc(OC)c1OC	6	32µM*	15%	16%
COCc1c(C(=O)N[C@@H]2CN(c3ncccn3)C[C@H]2CN(C)C)noc1C	4	28µM*	5%	4%
